{"source": "PubChem BioAssay AID624442", "about": "(Broad Institute, 2012)", "note": "The source made the active and inactive calls.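 The calls were made as follows: active = activation curve reaches 40% at a concentration no higher than the top valid dose tested; inactive = signal falling instead of rising, plus the rest.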"}
{"assay": "reactive oxygen species induction in U2OS, dose response, U2OS cells, fluorescence, dry powder, set 2 (AID 624442)", "details": "U2OS ROS induction, H2DCF-DA fluorescence, active compounds read high; at 38 µM unless noted"}
{"smiles": "Cc1ccccc1CSc1n[nH]c(N)n1", "max activation": "25.1% [at 1.2 µM] (inactive)"}
{"smiles": "Nc1nc(SCc2ccc(F)cc2)ns1", "max activation": "15.9% [at 1.2 µM] (inactive)"}
{"smiles": "Cc1ccccc1CSc1nnc(N)s1", "max activation": "16.2% [at 19.5 µM] (inactive)"}
{"smiles": "Nc1nc(SCc2ccc(Cl)cc2Cl)ns1", "max activation": "32.3% [at 0.3 µM] (inactive)"}
{"smiles": "O=C(Nc1nc(SCc2ccccc2)ns1)C1CC=CCC1", "note": "(configuration not stated)", "max activation": "65.2% (inactive)"}
{"smiles": "Nc1nc(SCc2ccccc2Cl)ns1", "max activation": "17.6% [at 5 µM] (inactive)"}
{"smiles": "Cc1ccccc1CSc1nsc(N)n1", "max activation": "27.9% [at 19.5 µM] (inactive)"}
{"smiles": "O=C(Nc1nc(SCc2ccccc2)ns1)C1CCC1", "max activation": "30.8% (inactive)"}
{"smiles": "Cc1cccc(CSc2nsc(N)n2)c1", "max activation": "24.3% [at 19.5 µM] (inactive)"}
{"smiles": "Nc1nc(SCc2ccccc2)ns1", "max activation": "14.6% [at 5 µM] (inactive)"}
{"smiles": "O=C(Nc1ccccc1)Nc1nc(SCc2ccccc2)ns1", "max activation": "11.1% (inactive)"}
{"smiles": "Nc1nc(S(=O)(=O)Cc2ccccc2)ns1", "max activation": "18.5% [at 0.6 µM] (inactive)"}
